Laboratory results published in PubChem BioAssay (NCI).
“And” between values parts separate entries of the source, which are not always exact repeats. Equal entries are not always repeated. About 83,000 compounds went through this panel and 20% of them were active in at least one assay; those are over-represented in the sample as a whole.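 Cell lines were cultured in 96-well plates, exposed to a single compound concentration, and assessed for percent growth 48 hours later.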 The source made the active and inactive calls. Rule for the calls: active = growth percent below 10; inactive = the rest.

What was measured:
Test in all cases: NCI-60 one-dose screen, 48 h (100 = growth as untreated, 0 = no growth, -100 = all killed)
Settings in all cases: 10 µM unless noted
[1] = system: SR leukemia
[2] = system: RPMI-8226 leukemia
[3] = system: OVCAR-8 ovarian
[4] = system: OVCAR-5 ovarian
[5] = system: OVCAR-4 ovarian
[6] = system: SK-OV-3 ovarian
[7] = system: IGROV1 ovarian
[8] = system: OVCAR-3 ovarian
[9] = system: HS 578T breast
[10] = system: NCI/ADR-RES ovarian
[11] = system: T-47D breast
[12] = system: BT-549 breast
[13] = system: MDA-MB-435 melanoma
[14] = system: SW-620 colon
[15] = system: MCF7 breast
[16] = system: HCT-116 colon
[17] = system: HCC-2998 colon
[18] = system: KM12 colon
[19] = system: MDA-MB-468 breast

Measured: growth

COc1cc2c(c(OC)c1OC)C(=O)CC(c1cccc(NC(=O)[C@@H](N)CC(C)C)c1)O2 (some centres undefined)
inactive: [1] 66.9% | [2] 108% | [3] 94.9% | [4] 112% | [5] 102% | [6] 109% | [7] 107% | [8] 97.9% | [9] 88.4% | [10] 99.8% | [11] 86% | [12] 94.3% | [13] 91.2% | [14] 107% | [15] 86.8% | [16] 101% | [17] 117% | [18] 97.2% | [19] 89.3%

Cc1cc2c(cc1Cl)C(=O)/C(=C/c1ccc(F)cc1)O2
inactive: [1] 89.1% | [2] 97.2% | [3] 97.5% | [4] 106% | [5] 90.9% | [6] 100% | [7] 20.9% | [8] 124% | [9] 97.1% | [10] 93.3% | [11] 69.1% | [12] 85% | [13] 106% | [14] 111% | [15] 37.9% | [16] 73.5% | [17] 117% | [18] 92.7% | [19] 91.1%

COc1ccc(C(=O)/C=C/c2ccc(OCc3ccccc3)c(OC)c2)cc1OC
active: [1] 8.91% | [2] 9.53% | [3] -1.43% | [4] 4.82%
inactive: [5] 25.6% | [6] 83.5% | [7] 23.3% | [8] 25.8% | [9] 75.5% | [10] 19.7% | [11] 30.4% | [12] 12.6% | [13] 30.9% | [14] 10.4% | [15] 10.5% | [16] 12.3% | [17] 15.2% | [18] 16% | [19] 23.8% and 11.1%

Nc1nc(-c2ccccc2)c(N=Nc2ccc(Cl)cc2[N+](=O)[O-])s1
inactive: [1] 99.7% | [2] 94.2% | [3] 91.3% | [4] 101% | [5] 97.2% | [6] 96.5% | [7] 80.5% | [8] 108% | [9] 79.6% | [10] 101% | [11] 61.2% | [12] 92.6% | [13] 105% | [14] 102% | [15] 60.3% | [16] 97.1% | [17] 102% | [18] 102% | [19] 89.7%

CN(C)CCn1c2ccccc2c2nc3ccc([N+](=O)[O-])cc3nc21
active: [3] -15.6% | [4] -0.168% | [6] 8.18% | [7] 4.78% | [8] 7.62% | [10] 8.38% | [16] 0.47% | [17] 2.82% | [18] 1.62% | [19] -25.5%
inactive: [1] 13% | [2] 20.3% | [5] 16.6% | [9] 10.1% | [11] 14.3% | [12] 12.5% | [13] 22.3% | [14] 12.2% | [15] 12.4%

OCNc1ccc(-n2cnc3cc(-c4ccc(O)cc4)ccc32)cc1C(F)(F)F
active: [13] 7.66% | [18] 4.46%
inactive: [1] 25.3% | [2] 24.1% | [3] 16% | [4] 34.4% | [5] 55% | [6] 54.7% | [7] 44% | [8] 15.9% | [9] 11.2% | [10] 17.2% | [11] 23.8% | [12] 24% | [14] 27.1% | [15] 10.1% | [16] 22.6% | [17] 43.4% | [19] 27.7%

Cc1cc2nc3c4ccccc4n(CCCN(C)C)c3nc2cc1C
active: [1] 3.07% | [2] -26.1% | [3] 6.13% | [4] 9.07% | [5] -23.4% | [6] 8.14% | [7] -10.5% | [8] -14.2% | [9] -10.7% | [10] 1.96% | [11] -10.7% | [12] -78.2% | [13] -93% | [14] -16.3% | [15] -30% | [16] 3.73% | [17] -81.4% | [18] -8.99% | [19] -56.9%

COc1cc(C2CC(c3ccc(S(=O)(=O)NCCNc4nc(Nc5ccc(F)cc5)nc(N(C)C)n4)cc3)=Nc3c(N)nc(N)nc3N2)cc(OC)c1OC (centres undefined)
active: [19] 0.318%
inactive: [1] 36.1% | [2] 24.8% | [3] 93.1% | [4] 98.4% | [5] 85.6% | [6] 110% | [7] 81.7% | [8] 93.6% | [9] 76.5% | [10] 95.6% | [11] 56.2% | [12] 62.8% | [13] 87.1% | [14] 96.3% | [15] 51.1% | [16] 82.6% | [17] 87.5% | [18] 95.5%

N/C(=N\N=C\c1ccc([N+](=O)[O-])cc1)c1c(N)nc(=S)[nH]c1-c1ccc(Cl)cc1Cl
inactive: [1] 76.9% | [2] 97.3% | [3] 98.4% | [4] 111% | [5] 111% | [6] 89.1% | [7] 94.9% | [8] 110% | [9] 87.1% | [10] 105% | [11] 95.3% | [12] 75.6% | [13] 108% | [14] 108% | [15] 88.2% | [16] 85.2% | [17] 106% | [18] 108% | [19] 90.8%

Cn1cc(-c2cc(N)n3nc(-c4cn(C)c5ccc(Cl)cc45)cc3n2)c2ccccc21
inactive: [1] 99.7% | [2] 109% | [3] 104% | [4] 108% | [5] 111% | [6] 105% | [7] 111% | [8] 122% | [9] 113% | [10] 105% | [11] 101% | [12] 118% | [13] 101% | [14] 114% | [15] 98.8% | [16] 104% | [17] 105% | [18] 109% | [19] 96.4%

COc1ccc(/C=C/c2n(Cc3ccc4ccccc4c3)c3ccccc3[n+]2Cc2ccc3ccccc3c2)cc1
active: [1] -34.9% | [2] -48.5% | [3] -75.2% | [4] -98.4% | [5] -65% | [6] -95.7% | [7] -76.2% | [8] -82.8% | [9] -59.3% | [10] -53.4% | [11] -70.1% | [12] -93.1% | [13] -91.1% | [14] -96.2% | [15] -71.3% | [16] -95.3% | [17] -84.3% | [18] -84.5% | [19] -83.9%

COc1ccc(-c2nc3cc(C)ccc3n2CC(=O)N=Nc2c(O)[nH]c3ccccc23)cc1
inactive: [2] 59.3% | [4] 13.8% | [6] 47.8% | [7] 59.3% | [11] 28.9% | [13] 12.4% | [15] 20% | [17] 26.8% | [18] 14.1%
active: [1] 0.97% | [3] -58.1% | [5] -25.3% | [8] -33.8% | [9] 4.27% | [10] -47.1% | [12] -63.2% | [14] 6.89% | [16] -95.1% | [19] -0.636%

O=C(c1ccccc1)C(c1c[nH]c2ccccc12)c1c[nH]c2ccccc12
active: [1] 7.54% | [14] 4.95%
inactive: [2] 20.6% | [3] 64.4% | [4] 76.6% | [5] 51.5% | [6] 94.2% | [7] 56% | [8] 57.9% | [9] 61% | [10] 47.4% | [11] 58% | [12] 14% | [13] 36.8% | [15] 16.4% | [16] 20.2% | [17] 83.8% | [18] 51.3% | [19] 57.8%

Cc1nc(Nc2ccccn2)sc1C(=O)CC(SCC(=O)Nc1ccc(Cl)cc1)c1ccccc1F (centres undefined)
inactive: [1] 12.6% | [5] 42.5% | [7] 20.4% | [12] 24.2% | [15] 13.2% | [17] 17.2%
active: [2] 7.34% | [3] -35.8% | [4] -41.2% | [6] 8.74% | [8] -13.5% | [9] 4.29% | [10] -18% | [11] -7.28% | [13] -60% | [14] 2.15% | [16] 4.66% | [18] -19.1% | [19] -22.1%

Nc1nc(-c2ccccc2)c(N=Nc2ccc([N+](=O)[O-])cc2Cl)s1
inactive: [1] 136% | [2] 53% | [3] 78.5% | [4] 107% | [5] 80.4% | [6] 82% | [7] 86.3% | [8] 74.8% | [9] 85% | [10] 89.6% | [11] 40.7% | [12] 82.9% | [13] 87.1% | [14] 90.3% | [15] 68.1% | [16] 70.1% | [17] 99.9% | [18] 90.4% | [19] 55.8%

CC(C)CSc1nc(NCCc2c[nH]c3ccccc23)c(C#N)c(-c2ccc(F)cc2)n1
active: [1] 3.42%
inactive: [2] 31.5% | [3] 59.5% | [4] 101% | [5] 72.8% | [6] 57.9% | [7] 78.3% | [8] 76.9% | [9] 39.6% | [10] 39.9% | [11] 24.6% | [12] 72.1% | [13] 59.1% | [14] 38% | [15] 22.5% | [16] 11.3% | [17] 32.5% | [18] 24% | [19] 54.3%
